PubChem BioAssay (NCI)
This is part of a sample that, as a whole, favours compounds with a hit. Of some 83,000 tested, about 20% had one in any assay.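 Percent growth is the endpoint: 0 to 100 indicates growth inhibition (40 means 60% inhibition), 0 means no net growth, and negative values indicate cell death.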 Values without a mark were called inactive. Activity calls are given as the source filed them. How the source made its calls: active means growth percent below 10; inactive means the rest.

Tests used:
Assay in all cases: NCI-60 one-dose screen, 48 h (100 = growth as untreated, 0 = no growth, -100 = all killed)
Settings in all cases: 10 µM unless noted
[1] = test system: HCT-15 colon
[2] = test system: SNB-75 CNS
[3] = test system: SNB-19 CNS
[4] = test system: U251 CNS
[5] = test system: PC-3 prostate
[6] = test system: SK-MEL-5 melanoma
[7] = test system: UACC-62 melanoma
[8] = test system: LOX IMVI melanoma
[9] = test system: SK-MEL-28 melanoma
[10] = test system: SK-MEL-2 melanoma
[11] = test system: EKVX NSCLC
[12] = test system: SN12C renal
[13] = test system: UO-31 renal
[14] = test system: TK-10 renal
[15] = test system: ACHN renal
[16] = test system: CAKI-1 renal
[17] = test system: A498 renal
[18] = test system: CCRF-CEM leukemia
[19] = test system: MOLT-4 leukemia

Structure (SMILES)	growth [1]	growth [2]	growth [3]	growth [4]	growth [5]	growth [6]	growth [7]	growth [8]	growth [9]	growth [10]	growth [11]	growth [12]	growth [13]	growth [14]	growth [15]	growth [16]	growth [17]	growth [18]	growth [19]
Nc1cc(F)ccc1NC(=O)c1ccc(NC(=O)C/C=C/c2cccnc2)cc1	29.5%	51.3%	46.7%	34.1%	36.6%	49.7%	42.1%	39.7%	49.4%	41.3%	73%	29.5%	52.6%	52.9%	55.9%	66.4%	43.2%	24.6%	40.7%
C=CCn1c(SCC(=O)Nc2ccc(C(=O)/C=C/c3ccc(Cl)cc3)cc2)nnc1-c1c[nH]c2ccccc12	62.9%	93.5%	76.1%	76.3%	58.4%	42.9%	57.4%	1.53% (active)	90.2%	88.7%	56.1%	71.5%	47.8%	103%	77.6%		91.4%	75.3%	66.4%
CCOC(=O)C(=O)/C(=C\c1ccc(Cl)cc1)C(=O)N1C(=S)NC(=O)C1CC(C)C (stereo not given)	92.8%	101%	99.1%	101%	93.6%	92.8%	91.5%	112%	95.1%	112%	91%	96.9%	86.1%	135%	99.5%	91.3%	102%	91.2%	98.4%
CNC1CCc2c(sc(NC(=O)c3ccc(C(C)(C)C)cc3)c2C(N)=O)C1 (stereo not given)	4.54% (active)	78.8%	55.6%	3.54% (active)	40%	83.6%	60.5%	-88.1% (active)	63.2%	72.8%	54.6%	69.2%	79.5%	101%	37%	42.4%	73.9%	11.5%	0.786% (active)
CC1(C)CC[C@]2(C(=O)N3CCOCC3)CC[C@]3(C)C(=CC[C@@H]4[C@@]5(C)C/C(=C/c6ccccn6)C(=O)C(C)(C)[C@@H]5CC[C@]43C)[C@@H]2C1	52.1%	34.1%	88%	80.7%	20.9%	69.3%	64.8%	55.9%	86.1%		56.1%	67.7%	42%	70.2%	76.9%	28.9%	-3.14% (active)	44.5%	25%
C=CCn1c(-c2nc3ccc(C(=C(C#N)C#N)c4ccccc4)cc3[nH]2)cc2cc(Br)ccc21	30.4%	89.3%	70.8%	51.9%	31.5%	55.9%	39.5%	36.4%	82.9%	96.7%	42.9%	69%	51.9%	94%	55.6%	48.8%	87.7%	50.5%	36.4%
CS(=O)(=O)Nc1cc(-c2ccc3ncc(C#N)c(NCc4ccccc4)c3c2)cnc1Cl	8.19% (active)	-36.7% (active)	7.25% (active)	11.1%		-95.3% (active)	-28% (active)	-32.6% (active)	-7.57% (active)	-42.2% (active)	-20.1% (active)	7.64% (active)	1.63% (active)	-25.2% (active)	5.99% (active)	-27.7% (active)	-57.2% (active)		
CCCn1cnc2c(c1=N)C(c1ccc(F)cc1)c1sc3c(CC)cccc3c1O2 (stereo not given)	12.6%	14.8%	15.3%	18.5%		-12.2% (active)	14%	5.54% (active)	40.4%		33.4%	20.6%	27%	61.3%	18.3%	20.7%	-25.7% (active)	8.39% (active)	9.49% (active)
O=c1[nH]c2ccccc2cc1CSc1ccccc1Nc1nccc(-c2ccc(Cl)cc2)n1	101%	71.7%	98.8%		87.9%	96.6%	77.1%	96.3%		113%	88.6%	94.9%	83.3%	115%	81.5%	80.6%	85.5%	101%	100%
O=C(Cn1c(-c2ccccc2)nc2cc(Cl)c(Cl)cc21)N=Nc1c(O)[nH]c2ccc(Cl)cc12	68.7%	101%	87.8%	93.8%	70.8%	79.5%	71.7%	72.2%	66.4%		75.5%	89.8%	73.7%	104%	74.3%	70.2%		-8.19% (active)	72.3%
COc1cccc2c1CN(C(=O)c1ccc(O)c(C(=O)N3Cc4ccc(OCCC[P+](c5ccccc5)(c5ccccc5)c5ccccc5)cc4C3)c1)C2	102%	80.9%	28.3%	53.6%		35.7%	44.4%	42.7%	63.2%	61.5%	52.4%	90.4%	77.3%	116%	96.6%	82.3%	107%	71.1%	93.6%
O=S(=O)(NCCCNc1nccc(-c2[nH]c(-c3ccccc3)nc2-c2ccc(Cl)c(O)c2)n1)c1ccc(Br)cc1	13.9%	73.6%	49%	30.7%	27.1%	0.46% (active)	13.2%	21.6%		-22.4% (active)	44.2%	37.5%	36.8%	66.6%	24.2%	33.6%	65.4%	21.5%	22.8%
